Source: ChEMBL document CHEMBL3988442, “University of Dundee, Small-Polar-MMV Screening Library” (2021)

Target: T1, Aspartate--tRNA(Asp/Asn) ligase (Mycobacterium tuberculosis (strain ATCC 25618 / H37Rv)) (UniProt P9WFW3); also: in the data most compounds retested in dose-response had high values
T1 sequence (whole entry): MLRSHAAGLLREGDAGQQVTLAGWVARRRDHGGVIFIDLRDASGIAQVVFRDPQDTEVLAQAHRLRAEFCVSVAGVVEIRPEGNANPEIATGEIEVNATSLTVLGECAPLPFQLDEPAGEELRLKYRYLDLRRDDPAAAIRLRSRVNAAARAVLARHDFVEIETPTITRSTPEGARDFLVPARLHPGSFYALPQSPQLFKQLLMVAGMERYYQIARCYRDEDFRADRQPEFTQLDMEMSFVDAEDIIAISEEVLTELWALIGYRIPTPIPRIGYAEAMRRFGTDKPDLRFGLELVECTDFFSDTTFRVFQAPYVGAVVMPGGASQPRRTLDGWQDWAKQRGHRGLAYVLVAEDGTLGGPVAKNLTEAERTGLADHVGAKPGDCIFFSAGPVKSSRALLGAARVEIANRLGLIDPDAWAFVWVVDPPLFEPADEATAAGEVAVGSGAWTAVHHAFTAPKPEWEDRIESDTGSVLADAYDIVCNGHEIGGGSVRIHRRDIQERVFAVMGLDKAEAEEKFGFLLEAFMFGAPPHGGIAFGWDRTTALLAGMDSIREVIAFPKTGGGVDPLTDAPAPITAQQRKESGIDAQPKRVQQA
Test: Assay for Asp RNA synthetase-1 from Mycobacterium tuberculosis
Assay type: functional
Parameters: scale not given: direction of the effect not stated beside the values
Conditions: 30 µM

| SMILES | Percent Effect [%] |
| --- | --- |
| O=C(CCCOCc1ccccc1)N1CCCC1c1ccccn1 (stereo not given) | -1.14 |
| c1coc(-c2nnc(CN3CCOC(Cn4cccn4)C3)o2)c1 (stereo not given) | -4.34 |
| Cc1nc(C)n(CC2CCCN2CCOc2ccc(C#N)cc2)n1 (stereo not given) | -3.28 |
| Cc1ccc(N2CCCN(C(=O)C(C(C)C)n3cncn3)CC2)nn1 (stereo not given) | -4.34 |
| COCc1ncn2c1CN(C(=O)C1CC=CC1)CC2 | 1.48 |
| CSCC(C)(O)CNC(=O)c1cc(Br)ccc1Cl (stereo not given) | -0.23 |
| CN1[C@H](CN2CCCC2)C[C@@H]2CN(C(=O)c3cccn3C)CC[C@@H]21 | 2.46 |
| CN1CC(c2ccccc2)CC12CCN(C(=O)c1ccc(F)cc1)CC2 (stereo not given) | -1.84 |
| CSCC[C@H](NC(=O)Cn1ccc2c(Cl)cccc21)C(=O)O | -3.22 |
| Cc1ncccc1NC(=O)C1=NOC2(CCN(Cc3nccs3)C2)C1 (stereo not given) | 10.6 |
| OC(COCc1cccs1)CN1CCC(c2ccn[nH]2)CC1 (stereo not given) | 1.71 |
| Cc1ccc(CN2CCc3ncnc(-c4ccc(F)cc4)c3CC2)o1 | 5.12 |
| CCc1ccccc1C(=O)N1CCN(S(C)(=O)=O)[C@@H](C)C1 | 0.259 |
| O=C(c1cccs1)N1CCC(O)(CN2CCc3ccccc3C2)C1 (stereo not given) | -5.2 |
| Cc1ccc(CN2CCc3ncnc(C4CCOC4)c3CC2)s1 (stereo not given) | 1.05 |
| CN(Cc1noc(C2CC2)n1)C1CCN(Cc2nnc(C3CC3)o2)C1 (stereo not given) | 4.05 |
| Cc1ccc2cnn(CCC(=O)NCc3c(C)nn(C)c3C)c2c1 | 8.17 |
| CCCNC(=O)c1cc2c(nc1O)CCC(C)C2 (stereo not given) | -2.53 |
| CC(=O)N1CCCN(C(=O)CCc2c(C)noc2C)CC1 | -5.26 |
| O=C(NCC1CCCO1)c1c(-n2cnnn2)sc2c1CCC2 (stereo not given) | 1.11 |

| SMILES | Percent Effect [%] |
| --- | --- |
| O=C(c1cscn1)N1C[C@@H]2[C@@H](C1)OCC(=O)N2CC1CCCC1 | 4.1 |
| CC(C)n1ccnc1C1CCN(C(=O)C2COc3ccccc3O2)CC1 (stereo not given) | -1.53 |
| CC(=O)NCC(=O)N1Cc2nccn2CC(CN2CCCC2)C1 (stereo not given) | -4.29 |
| CC(=O)N1CCCC1c1cc(N2CCN(C3CCCC3)CC2)cc(C)n1 (stereo not given) | -4.16 |
| CC(C)c1nc(C2CCCN2Cc2ccno2)no1 (stereo not given) | 1.46 |
| CCN1CC(C(=O)N(C)Cc2ccon2)CC1=O (stereo not given) | -0.748 |
| Cc1cc(C)c(CNC(=O)NCCOc2ccc3c(c2)CCC3)c(=O)[nH]1 | -2.17 |
| O=C(NCCCOCC1CC1)Nc1cccnc1N1CCOCC1 | -1.34 |
| Cc1cc(C)n(C2CN(CC(=O)NCC(C)(C)N3CCOCC3)C2)n1 | -2.72 |
| COCC(=O)NCc1cc(=O)n2c(n1)CN(Cc1ccsc1)CCC2 | 5.55 |
| CCn1nc(C)c2nnn(CC(=O)Nc3cccc(Cl)c3)c(=O)c21 | -0.523 |
| O=C(c1cccc(CNS(=O)(=O)c2ccccc2F)c1)N1CCCC1 | 5.13 |
| Cc1ccc(N2CCCC(NCC(=O)NCC3CC3)C2)nn1 (stereo not given) | -5.2 |
| O=C(NCCCNC(=O)c1cccc(O)c1)NCc1ccccc1F | -5.63 |
| Cc1cc(C)nc(Nc2cccc(C3CCCN(C)C3)n2)n1 (stereo not given) | -3.29 |
| CC(=O)N(Cc1ncc(C(C)C)o1)C1CCN(Cc2nccn2C)C1 (stereo not given) | 3.99 |
| CN1CCN(c2cc(CNC(=O)c3ccc(=O)[nH]n3)ccn2)CC1 | -0.544 |
| CCOCc1cccc(S(=O)(=O)N2CCSCC2)c1 | -3.43 |
| Cn1ncc2c1NC(=O)CC2c1ccc(O)cc1 (stereo not given) | 0.0331 |
| c1cc(CNCc2ccnc(N3CCOCC3)c2)c2c(c1)OCCO2 | 1.9 |

Target: Shiga toxin 2 (Escherichia coli O157:H7) (UniProt P09385+P09386)
Test: E. coli 0.157:H7 Shiga Toxin SOP - stx2 screening assay
Assay type: functional
Parameters: scale not given: direction of the effect not stated beside the values
Conditions: 30 µM

| SMILES | Percent Effect [%] |
| --- | --- |
| O=C(CCCOCc1ccccc1)N1CCCC1c1ccccn1 (stereo not given) | -0.85 |
| c1coc(-c2nnc(CN3CCOC(Cn4cccn4)C3)o2)c1 (stereo not given) | 3.23 |
| Cc1nc(C)n(CC2CCCN2CCOc2ccc(C#N)cc2)n1 (stereo not given) | -0.486 |
| Cc1ccc(N2CCCN(C(=O)C(C(C)C)n3cncn3)CC2)nn1 (stereo not given) | -13.6 |
| COCc1ncn2c1CN(C(=O)C1CC=CC1)CC2 | 0.0561 |
| CSCC(C)(O)CNC(=O)c1cc(Br)ccc1Cl (stereo not given) | -13.2 |
| CN1[C@H](CN2CCCC2)C[C@@H]2CN(C(=O)c3cccn3C)CC[C@@H]21 | -2.89 |
| CN1CC(c2ccccc2)CC12CCN(C(=O)c1ccc(F)cc1)CC2 (stereo not given) | 11.8 |
| CSCC[C@H](NC(=O)Cn1ccc2c(Cl)cccc21)C(=O)O | -22 |
| Cc1ncccc1NC(=O)C1=NOC2(CCN(Cc3nccs3)C2)C1 (stereo not given) | -15.4 |
| OC(COCc1cccs1)CN1CCC(c2ccn[nH]2)CC1 (stereo not given) | -8.34 |
| Cc1ccc(CN2CCc3ncnc(-c4ccc(F)cc4)c3CC2)o1 | -19.5 |
| CCc1ccccc1C(=O)N1CCN(S(C)(=O)=O)[C@@H](C)C1 | -3 |
| O=C(c1cccs1)N1CCC(O)(CN2CCc3ccccc3C2)C1 (stereo not given) | -25.3 |
| Cc1ccc(CN2CCc3ncnc(C4CCOC4)c3CC2)s1 (stereo not given) | -15.3 |
| CN(Cc1noc(C2CC2)n1)C1CCN(Cc2nnc(C3CC3)o2)C1 (stereo not given) | -15.5 |
| Cc1ccc2cnn(CCC(=O)NCc3c(C)nn(C)c3C)c2c1 | -18.4 |
| CCCNC(=O)c1cc2c(nc1O)CCC(C)C2 (stereo not given) | -21.4 |
| CC(=O)N1CCCN(C(=O)CCc2c(C)noc2C)CC1 | 2.24 |
| O=C(NCC1CCCO1)c1c(-n2cnnn2)sc2c1CCC2 (stereo not given) | 2.95 |

| SMILES | Percent Effect [%] |
| --- | --- |
| O=C(c1cscn1)N1C[C@@H]2[C@@H](C1)OCC(=O)N2CC1CCCC1 | -48.6 |
| CC(C)n1ccnc1C1CCN(C(=O)C2COc3ccccc3O2)CC1 (stereo not given) | 13.2 |
| CC(=O)NCC(=O)N1Cc2nccn2CC(CN2CCCC2)C1 (stereo not given) | 2.69 |
| CC(=O)N1CCCC1c1cc(N2CCN(C3CCCC3)CC2)cc(C)n1 (stereo not given) | 5 |
| CC(C)c1nc(C2CCCN2Cc2ccno2)no1 (stereo not given) | 1.7 |
| CCN1CC(C(=O)N(C)Cc2ccon2)CC1=O (stereo not given) | -14.8 |
| Cc1cc(C)c(CNC(=O)NCCOc2ccc3c(c2)CCC3)c(=O)[nH]1 | 15 |
| O=C(NCCCOCC1CC1)Nc1cccnc1N1CCOCC1 | 4.93 |
| Cc1cc(C)n(C2CN(CC(=O)NCC(C)(C)N3CCOCC3)C2)n1 | -13.3 |
| COCC(=O)NCc1cc(=O)n2c(n1)CN(Cc1ccsc1)CCC2 | 10 |
| CCn1nc(C)c2nnn(CC(=O)Nc3cccc(Cl)c3)c(=O)c21 | -43.6 |
| O=C(c1cccc(CNS(=O)(=O)c2ccccc2F)c1)N1CCCC1 | 22.1 |
| Cc1ccc(N2CCCC(NCC(=O)NCC3CC3)C2)nn1 (stereo not given) | -32.6 |
| O=C(NCCCNC(=O)c1cccc(O)c1)NCc1ccccc1F | -41.9 |
| Cc1cc(C)nc(Nc2cccc(C3CCCN(C)C3)n2)n1 (stereo not given) | 1.38 |
| CC(=O)N(Cc1ncc(C(C)C)o1)C1CCN(Cc2nccn2C)C1 (stereo not given) | 17.4 |
| CN1CCN(c2cc(CNC(=O)c3ccc(=O)[nH]n3)ccn2)CC1 | -57.8 |
| CCOCc1cccc(S(=O)(=O)N2CCSCC2)c1 | -4.15 |
| Cn1ncc2c1NC(=O)CC2c1ccc(O)cc1 (stereo not given) | -13.8 |
| c1cc(CNCc2ccnc(N3CCOCC3)c2)c2c(c1)OCCO2 | -11.8 |
